According to PubChem BioAssay (NCI):
This is part of a sample that, as a whole, favours compounds with a hit. Of some 79,000 tested, about 15% had one in any assay. Values without a mark were called inactive. No stated cut-off is given here; in the data, active means growth inhibition above about 70%; inactive means the rest.

Experiment: NCI Yeast Anticancer Drug Screen. Data for the rad50 strain (AID 155);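 further: 0% = growth of vehicle-only cultures of the same strain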
Settings: S. cerevisiae rad50 strain growth inhibition; at 50.0 µM; stronger effect = higher value
Procedure, shortened: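 Readout: growth inhibition relative to vehicle-treated cultures. Compound exposure was carried out in a genetically defined yeast strain deficient in DNA damage repair.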

Q: For `Cc1cccc(CO)c1`, which growth inhibition is on record?
A: The growth inhibition was 14.3%.

Q: For `O=C(NCO)c1ccccc1`, which growth inhibition is on record?
A: Its growth inhibition is 36.2%.

Q: For `CC1(C(=O)O)NC(C(=O)O)Cc2c1[nH]c1ccccc21` (stereo not drawn), which growth inhibition is on record?
A: The growth inhibition was 26.5%.

Q: For `COc1ccc(C2(O)CCCCC2)cc1`, which growth inhibition is on record?
A: Its growth inhibition is 17.7%.

Q: For `NNc1ccccc1C(=O)O`, which growth inhibition is on record?
A: The growth inhibition was 4.4%.

Q: With `CCS(=O)(=O)CCCl` as the compound, how does the growth inhibition read?
A: Its growth inhibition is 12.2%.

Q: Which growth inhibition does the source give for `COC1=CC(=O)c2nc(Cl)ccc2C1=O` here?
A: Its growth inhibition is 29%.

Q: Which growth inhibition does the source give for `COC(=O)c1ccccc1N(C)C` here?
A: Its growth inhibition is 0.55%.

Q: For `Cc1cc(=O)[nH]c(NN=C2CCCC2)n1`, which growth inhibition is on record?
A: The growth inhibition was -27.9%.

Q: Which growth inhibition does the source give for `CCOC(=O)C/C(C)=N\O` here?
A: The growth inhibition was 4.05%.

Q: For `CC1(C)OC(=O)C(c2ccsc2)C(=O)O1`, which growth inhibition is on record?
A: The growth inhibition was -6.25%.

Q: Which growth inhibition does the source give for `O=C(Nc1ccccc1)OCCc1ccccc1` here?
A: Its growth inhibition is 45.3%.

Q: For `C=CC(=O)OCCCCCCCC`, which growth inhibition is on record?
A: Its growth inhibition is 5.4%.

Q: For `Cc1c(C(=O)O)c(=O)n(-c2ccccc2)n1C`, which growth inhibition is on record?
A: Its growth inhibition is 3.1%.

Q: Which growth inhibition does the source give for `C=CCCCCCCCCCOC(C)=O` here?
A: The growth inhibition was -14.3%.

Q: For `O=C(O)CSCSCC(=O)O`, which growth inhibition is on record?
A: Its growth inhibition is 1.45%.

Q: For `CC(=O)OC(OC(C)=O)C1CCCO1` (stereo not drawn), which growth inhibition is on record?
A: The growth inhibition was -5.75%.

Q: With `S=C1NCc2cncnc2N1` as the compound, how does the growth inhibition read?
A: The growth inhibition was -13.7%.

Q: With `Cc1ccncc1C(N)=O` as the compound, how does the growth inhibition read?
A: Its growth inhibition is -1.4%.

Q: Which growth inhibition does the source give for `CSC[C@H](NC(=O)COc1cccc2cnccc12)C(=O)NC(Cc1ccccc1)C(O)C(=O)N1CSC[C@H]1C(=O)NC(C)(C)C` (stereo partly drawn) here?
A: The growth inhibition was -34.3%.

Q: With `CC1CC(O)C2C3(C)CCCC2(COC3=O)C12CCC1(CCOC1=O)O2` (stereo not drawn) as the compound, how does the growth inhibition read?
A: The growth inhibition was 4.4%.

Q: With `CC(C)(C)n1nc(C2CC2)c(Br)c1NC(=O)c1ccccc1F` as the compound, how does the growth inhibition read?
A: The growth inhibition was -6.6%.

Q: With `Nc1ccc(N)c([N+](=O)[O-])c1` as the compound, how does the growth inhibition read?
A: The growth inhibition was -30.9%.

Q: For `CC(C)=NNC(N)=S`, which growth inhibition is on record?
A: The growth inhibition was 2.45%.

Q: Which growth inhibition does the source give for `CC(=O)Nc1cccc(Cl)c1C` here?
A: Its growth inhibition is 17.6%.

Q: For `CN(C)c1ccc2oc(=O)c3ccccc3c2c1`, which growth inhibition is on record?
A: Its growth inhibition is 6.05%.

Q: For `O=[N+]([O-])c1ccccc1S(=O)c1ccccc1[N+](=O)[O-]`, which growth inhibition is on record?
A: Its growth inhibition is 16.1%.

Q: Which growth inhibition does the source give for `CC1CCCCN1C(=S)Nc1ccc(S(=O)(=O)N2CCCCC2)cc1` (stereo not drawn) here?
A: The growth inhibition was -18.6%.

Q: Which growth inhibition does the source give for `CCCCC(=O)c1ccc(OC)cc1` here?
A: Its growth inhibition is 1.9%.

Q: With `Cc1cc(C)cc(NCCC#N)c1` as the compound, how does the growth inhibition read?
A: Its growth inhibition is 15.5%.

Q: With `CCOC(=O)c1[nH]c(C)c(C(=O)O)c1C` as the compound, how does the growth inhibition read?
A: Its growth inhibition is -4.45%.

Q: Which growth inhibition does the source give for `c1ncc2[nH]cnc2n1` here?
A: The growth inhibition was -14.6%.

Q: Which growth inhibition does the source give for `N#CSc1cc(S(N)(=O)=O)ccc1N` here?
A: The growth inhibition was 5.65%.

Q: For `Cc1cc(=O)n(-c2ccc(F)cc2)[nH]1`, which growth inhibition is on record?
A: The growth inhibition was -5.15%.

Q: For `Sc1ccc(Nc2c3ccccc3nc3ccccc23)cc1`, which growth inhibition is on record?
A: Its growth inhibition is 28.4%.

Q: Which growth inhibition does the source give for `COC(=O)Nc1nc2ccc(C(=O)c3ccc(F)cc3)cc2[nH]1` here?
A: The growth inhibition was -9%.

Q: For `O=C(O)c1cc([N+](=O)[O-])ccc1Cl`, which growth inhibition is on record?
A: The growth inhibition was 27.9%.

Q: For `Cc1cc(N)ccc1-c1ccc(N)cc1C`, which growth inhibition is on record?
A: Its growth inhibition is -3%.

Q: With `Cc1ccc(C(=O)N/N=C/c2ccc3c(c2)OCO3)cc1` as the compound, how does the growth inhibition read?
A: The growth inhibition was 18.1%.

Experiment: NCI Yeast Anticancer Drug Screen. Data for the mec2-1 strain (AID 157)
Settings: S. cerevisiae mec2-1 strain, at 50.0 µM, stronger effect = higher value
Procedure, shortened: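 Each compound was tested on mec2-1 yeast, a strain altered in DNA damage repair or cell cycle control. Growth inhibition is reported relative to vehicle.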

Q: Which growth inhibition does the source give for `Cc1cccc(CO)c1` here?
A: The growth inhibition was -28.6%.

Q: For `O=C(NCO)c1ccccc1`, which growth inhibition is on record?
A: The growth inhibition was 1.95%.

Q: Which growth inhibition does the source give for `CC1(C(=O)O)NC(C(=O)O)Cc2c1[nH]c1ccccc21` (stereo not drawn) here?
A: The growth inhibition was -13.2%.

Q: For `COc1ccc(C2(O)CCCCC2)cc1`, which growth inhibition is on record?
A: The growth inhibition was -13.2%.

Q: With `NNc1ccccc1C(=O)O` as the compound, how does the growth inhibition read?
A: Its growth inhibition is -3.05%.

Q: Which growth inhibition does the source give for `CCS(=O)(=O)CCCl` here?
A: The growth inhibition was -5.1%.

Q: For `COC1=CC(=O)c2nc(Cl)ccc2C1=O`, which growth inhibition is on record?
A: Its growth inhibition is 9.95%.

Q: With `COC(=O)c1ccccc1N(C)C` as the compound, how does the growth inhibition read?
A: The growth inhibition was -11.2%.

Q: For `Cc1cc(=O)[nH]c(NN=C2CCCC2)n1`, which growth inhibition is on record?
A: Its growth inhibition is -52.5%.

Q: Which growth inhibition does the source give for `CCOC(=O)C/C(C)=N\O` here?
A: Its growth inhibition is -11.3%.

Q: For `CC1(C)OC(=O)C(c2ccsc2)C(=O)O1`, which growth inhibition is on record?
A: The growth inhibition was -9.35%.

Q: Which growth inhibition does the source give for `O=C(Nc1ccccc1)OCCc1ccccc1` here?
A: The growth inhibition was 37.8%.

Q: For `C=CC(=O)OCCCCCCCC`, which growth inhibition is on record?
A: Its growth inhibition is -14.3%.

Q: For `Cc1c(C(=O)O)c(=O)n(-c2ccccc2)n1C`, which growth inhibition is on record?
A: The growth inhibition was -10.2%.

Q: With `C=CCCCCCCCCCOC(C)=O` as the compound, how does the growth inhibition read?
A: The growth inhibition was -41.1%.

Q: With `O=C(O)CSCSCC(=O)O` as the compound, how does the growth inhibition read?
A: The growth inhibition was -26.4%.

Q: Which growth inhibition does the source give for `CC(=O)OC(OC(C)=O)C1CCCO1` (stereo not drawn) here?
A: The growth inhibition was -21.6%.

Q: With `S=C1NCc2cncnc2N1` as the compound, how does the growth inhibition read?
A: Its growth inhibition is -2.05%.

Q: Which growth inhibition does the source give for `Cc1ccncc1C(N)=O` here?
A: The growth inhibition was -2.8%.

Q: With `CSC[C@H](NC(=O)COc1cccc2cnccc12)C(=O)NC(Cc1ccccc1)C(O)C(=O)N1CSC[C@H]1C(=O)NC(C)(C)C` (stereo partly drawn) as the compound, how does the growth inhibition read?
A: Its growth inhibition is -17.2%.

Q: Which growth inhibition does the source give for `CC1CC(O)C2C3(C)CCCC2(COC3=O)C12CCC1(CCOC1=O)O2` (stereo not drawn) here?
A: Its growth inhibition is 8.35%.

Q: For `CC(C)(C)n1nc(C2CC2)c(Br)c1NC(=O)c1ccccc1F`, which growth inhibition is on record?
A: The growth inhibition was -12.2%.

Q: For `Nc1ccc(N)c([N+](=O)[O-])c1`, which growth inhibition is on record?
A: Its growth inhibition is -17.8%.

Q: Which growth inhibition does the source give for `CC(C)=NNC(N)=S` here?
A: Its growth inhibition is -9.4%.

Q: For `CC(=O)Nc1cccc(Cl)c1C`, which growth inhibition is on record?
A: Its growth inhibition is 11.7%.

Q: With `CN(C)c1ccc2oc(=O)c3ccccc3c2c1` as the compound, how does the growth inhibition read?
A: The growth inhibition was 7.55%.

Q: For `O=[N+]([O-])c1ccccc1S(=O)c1ccccc1[N+](=O)[O-]`, which growth inhibition is on record?
A: Its growth inhibition is 21.6%.

Q: Which growth inhibition does the source give for `CC1CCCCN1C(=S)Nc1ccc(S(=O)(=O)N2CCCCC2)cc1` (stereo not drawn) here?
A: The growth inhibition was -29.2%.

Q: Which growth inhibition does the source give for `CCCCC(=O)c1ccc(OC)cc1` here?
A: The growth inhibition was -8.4%.

Q: Which growth inhibition does the source give for `Cc1cc(C)cc(NCCC#N)c1` here?
A: The growth inhibition was -32.5%.

Q: For `CCOC(=O)c1[nH]c(C)c(C(=O)O)c1C`, which growth inhibition is on record?
A: Its growth inhibition is -26.3%.

Q: With `c1ncc2[nH]cnc2n1` as the compound, how does the growth inhibition read?
A: The growth inhibition was -4.1%.

Q: Which growth inhibition does the source give for `N#CSc1cc(S(N)(=O)=O)ccc1N` here?
A: The growth inhibition was -10.2%.

Q: With `Cc1cc(=O)n(-c2ccc(F)cc2)[nH]1` as the compound, how does the growth inhibition read?
A: The growth inhibition was -14.1%.

Q: Which growth inhibition does the source give for `Sc1ccc(Nc2c3ccccc3nc3ccccc23)cc1` here?
A: The growth inhibition was 33.6%.

Q: For `COC(=O)Nc1nc2ccc(C(=O)c3ccc(F)cc3)cc2[nH]1`, which growth inhibition is on record?
A: The growth inhibition was -6.35%.

Q: With `O=C(O)c1cc([N+](=O)[O-])ccc1Cl` as the compound, how does the growth inhibition read?
A: The growth inhibition was 11.2%.

Q: For `Cc1cc(N)ccc1-c1ccc(N)cc1C`, which growth inhibition is on record?
A: Its growth inhibition is -6.45%.

Q: With `Cc1ccc(C(=O)N/N=C/c2ccc3c(c2)OCO3)cc1` as the compound, how does the growth inhibition read?
A: Its growth inhibition is 8.35%.
